In PubChem BioAssay (NCI):
Where “and” joins values, the source holds several entries; their conditions need not be identical. Equal entries are not always repeated. About 83,000 compounds went through this panel and 20% of them were active in at least one assay; those are over-represented in the sample as a whole.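 A percent growth of 40 corresponds to 60% growth inhibition; 0 means no net growth; -100 means all cells died. Active threshold: below 10.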 Calls of active or inactive are those of the source.

These molecules were tested on MOLT-4 leukemia (assay: NCI-60 one-dose screen, 48 h (100 = growth as untreated, 0 = no growth, -100 = all killed)). Details: 4.75 µM.
Experimental: Growth inhibition of the MOLT-4 human tumor cell line is measured as a screen for anti-cancer activity. Cells are grown in 96 well plates and exposed to the test compound for 48 hours. Compounds are tested at a single concentration, which is 10^-5 M for most compounds. The reported endpoint is percent growth (GI% or GIPRCNT), where numbers from 0 - 100% represent growth inhibition, and numbers from -100% - 0 represent cell death. For example, a value of 40 represents 60% growth inhibition. A value of 0 means no net growth occurred over the course of the experiment. A value of -40 indicates 40% of cells at the beginning of the experiment died by the end of the experiment. A value of -100 means all cells are dead at the end of the experiment.
NCI-60 Human Tumor Cell Lines Screen was performed using the standard one-dose NCI protocol, which is described in more detail at https://dtp.cancer.gov/discovery_development/nci-60/default.htm.
Compounds with GIPRCNT values below 10 were considered active. Activity score was based on GIPRCNT using the following formula: […]
Score is 0 for GIPRCNT values of 100 or above, 50 for GIPRCNT values of 0, and 100 for GIPRCNT values of -100.

| Structure (SMILES) | growth |
| --- | --- |
| CC(=O)OCC1OC([S-])C(OC(C)=O)C(OC(C)=O)C1OC(C)=O.[Au+].c1ccc(CN2[CH-]N(Cc3ccccc3)C(c3ccccc3)=C2c2ccccc2)cc1 | 3.9% (active) |

Same assay, conditions: 10 µM

| Structure (SMILES) | growth |
| --- | --- |
| CC(=O)OCC1OC([S-])C(OC(C)=O)C(OC(C)=O)C1OC(C)=O.[Au+].c1ccc(CN2[CH-]N(Cc3ccccc3)C(c3ccccc3)=C2c2ccccc2)cc1 | 13.5% (inactive) |
| O=C(O)CCCc1ccc(N(CCCl)CCCl)cc1 | 73.4% (inactive) and 35.5% (inactive) |

Same assay, conditions: 10 µM unless noted

| Structure (SMILES) | growth |
| --- | --- |
| CC[C@H](C)[C@H](NC(=O)[C@H]1CCCCN1C)C(=O)N(C)[C@H](CCc1nc(C(=O)N[C@@H](Cc2ccccc2)C[C@H](C)C(=O)O)cs1)C(C)C | 20.4% (inactive) |
| CC(=O)c1cccc(S(=O)(=O)F)c1 | 112% (inactive) |
| Cc1ccc(C(=O)O[C@H](C(=O)O)[C@H](OC(=O)c2ccc(C)cc2)C(=O)O)cc1 | 90.9% (inactive) |
| N#CCC(=O)c1ccccc1 | 95.2% (inactive) |
| OCCNC1CCCCC1 | 89.2% (inactive) |
| CCCCOCCOP(=O)(OCCOCCCC)OCCOCCCC | 92.3% (inactive) |
| CCOC(=O)C1C(C=C(C)C)C1(C)C (stereo not given) | 85.1% (inactive) |
| Cn1cc(-c2csc(-c3cn(CCCCN4CCOCC4)c4ccc(F)cc34)n2)c2cccnc21 | 46.7% (inactive) |
| CC/C(Cc1ccccc1)=C(\c1ccc(OCCN2CCCC2)cc1)c1ccc(OC(=O)NCc2ccccc2)cc1 | 11.7% (inactive) |
| O=C1CCCCC1CN1CCCCC1 (stereo not given) | 116% (inactive) |
| CCCCCCCCCCCCCCCCCC1OCC(COC(=O)O[C@@H](C(=O)O[C@H]2C[C@@]3(O)[C@@H](OC(=O)c4ccccc4)[C@@H]4[C@]5(OC(C)=O)CO[C@@H]5C[C@H](O)[C@@]4(C)C(=O)[C@H](OC(C)=O)C(=C2C)C3(C)C)[C@@H](NC(=O)c2ccccc2)c2ccccc2)O1 (stereo not given in full) | 43.6% (inactive) |
| O=[P+](O)c1cccnc1 | 109% (inactive) |
| COc1ccc(C(C#N)C(C)=O)cc1 (stereo not given) | 99.7% (inactive) |
| CO[C@@H]([CH2][Hg][O]C(=O)c1ccccc1)[C@@H]([CH2][Hg][O]C(=O)c1ccccc1)OC | 27.4% (inactive) |
| Cc1cc(Br)c([N+](=O)[O-])cc1[N+](=O)[O-] | 71.1% (inactive) |
| Cc1cc(NC(=O)NCCCOc2ccc(N3C(N)=NC(N)=NC3(C)C)cc2Cl)ccc1S(=O)(=O)F | 37.5% (inactive) |
| Cc1cc(N)ccc1N | 107% (inactive) |
| CCOP(=O)(OCC)C(=O)N(CC)CC | 114% (inactive) |

| Structure (SMILES) | growth |
| --- | --- |
| CC(=O)Nc1nc2c(s1)C1=CC[C@H]3[C@@H]4CC[C@H](OC(C)=O)[C@@]4(C)CC[C@@H]3[C@@]1(C)CC2 | 82.9% (inactive) |
| Nc1ccc2c(c1)Cc1cc(N)ccc1-2 | 104% (inactive) |
| CC1(C)N(Nc2ccccc2)C(=O)C2CCCN21 (stereo not given) | 15.1% (inactive) |
| CN1CCN(c2ccc(Cl)cc2)CC1 | 75.6% (inactive) |
| C#COc1cccc(Nc2ncnc3cc(NC(=O)CF)ccc23)c1 | 5.47% [6.25 µM] (active) |
| CC(C)CCC1C(=O)NC(=O)NC1=O | 99.1% (inactive) |
| O=[N+]([O-])c1ccc2scc3c4ccccc4nc-3c2c1 | -11.7% (active) |
| O=S1(=O)OCCO1 | 114% (inactive) |
| O=c1[nH]c(=O)[nH]c(=O)[nH]1 | 80.8% (inactive) |
| COc1cc2c(cc1OC)-c1c3c(cc4c1[C@@H](C2)N(C)CC4)OCO3 | 11.9% (inactive) |
| CCCN1C(=O)NC(=O)C(CC)(N2C(=O)c3c(F)c(F)c(F)c(F)c3C2=O)C1=O (stereo not given) | -79.6% (active) |
| C[N+]1(C)CCCC1c1cccnc1 (stereo not given) | 102% (inactive) |
| N#CC(C#N)=C(C#N)C#N | 102% (inactive) |
| COC(=O)CCP(CCC(=O)OC)c1ccccc1 | 113% (inactive) |
| COc1c(O)cc2c(c1OC)-c1ccc(SC)c(=O)cc1C(NC(C)=O)CC2 (stereo not given) | 9.41% (active) |
| N#Cc1ccc(Cl)cc1 | 92.5% (inactive) |
| C[C@]12CCc3sc(Nc4ccc(O)cc4)nc3C1=CC[C@@H]1[C@@H]2CC[C@]2(C)C(=O)CC[C@@H]12 | 11% (inactive) |
| CC[C@@H](C)C(=O)O[C@H]1[C@H](O)[C@H]2[C@@H](CN3C[C@@H](C)CC[C@H]3[C@@]2(C)O)[C@@H]2C[C@]34O[C@]5(O)[C@@H](OC(=O)[C@@](C)(O)CC)CC[C@@]3(C)[C@@H]5[C@@H](OC(C)=O)[C@@H](OC(C)=O)[C@H]4[C@@]21O | 87.3% (inactive) |

Same assay, conditions: 75 µM

| Structure (SMILES) | growth |
| --- | --- |
| O=C(O)CCCc1ccc(N(CCCl)CCCl)cc1 | 6.72% (active) |
